PLCb3 inh: inhibitors of human phospholipase C beta3 | inhibition, % at 12.2 µM | Q01970 | actives 0.18% (n = 370,000) | Purified PLC-beta3, fluorogenic substrate, fluorescence; in the data active means inhibition above about 11%
sPLA2-III inh: Blocks human group III sPLA2 activity; inhibition, % at 12.2 µM; actives 0.56% (n = 370,000); QFRET BODIPY PC-A2 liposome hydrolysis, fluorescence;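 active means inhibition above mean plus 3 SD of compounds lying within the high and low control bounds, cut at about 19% in these data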
PLC-gamma1 inh: inhibitors of human phospholipase C gamma1 | inhibition, % at 12.2 µM | purified PLC-gamma1, fluorogenic substrate, fluorescence | actives 0.84% (n = 370,000) | P19174 | AID 720700; in the data active means inhibition above about 9.5%
DAGLB inhibitor: diacylglycerol lipase beta (human) inhibition; inhibition, % at 5.17 µM; Q8NCG7; HEK293T DAGLB membrane lysate, EnzChek fluorogenic substrate; actives 0.059% (n = 340,000); AID 504411; in the data active means inhibition above about 34%
DAGLB confirm: DAGLB (human) inhibition, confirmation screen | actives 73% (n = 190) | inhibition, % at 5.17 µM | HEK293T DAGLB membrane lysate, EnzChek fluorogenic substrate | shares compounds with DAGLB inhibitor;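 active means mean inhibition over triplicate wells above a set limit taken from the primary lipase screen, cut at about 34% in these data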
A number is an active result; - = inactive; . = no result given. The list is not random: actives were taken first. Their share in the collection is about 1.5%.

SMILES	PLCb3 inh	sPLA2-III inh	PLC-gamma1 inh	DAGLB inhibitor	others
O=C1SC(SC(=Nc2ccccc2)Nc2ccccc2)C(=O)N1c1ccccc1 (stereo not drawn)	14	-	-	-
COc1ccc(/C=N\NC(=O)c2cc(O)c(O)c(O)c2)cc1COc1ccc(C(=O)OCC(C)C)cc1	-	25	-	-
Oc1ccc(N=Nc2nc(-c3ccccc3)c(-c3ccccc3)[nH]2)cc1	-	-	-	38	DAGLB confirm=-
C=CCn1c(SCc2cccc(C(F)(F)F)c2)nnc1-c1ccc(OC)cc1	-	-	-	.
CCN(C(=O)COC(=O)c1ccc(Sc2ncn[nH]2)c([N+](=O)[O-])c1)c1ccccc1C	-	-	-	.
COCCCN1C(=O)[C@H](CC(=O)N2CCCC2)[C@]2(C(=O)OC)CCCCC=C12	-	-	-	.
Cc1ccc(C)c(NC(=O)/C(C#N)=C/c2cn(CC(=O)NCc3ccco3)c3ccccc23)c1	-	-	-	46	DAGLB confirm=48
O=c1cc(-c2ccccc2Cl)oc2ccc([N+](=O)[O-])c(O)c12	-	-	-	-
COc1ccc(C(=O)N2CCCC2)cc1S(=O)(=O)N1CCC(C)CC1	11	-	-	-
COc1ccc(CN=Cc2c(O)[nH]c3ccccc23)cc1	-	-	10.0	-
CC1=C[C@]2(CN(CC3CC3)C3=N[C@H](c4ccccc4)CC(=O)N32)n2c(=O)n(-c3ccccc3)c(=O)n2C1	-	-	-	.
CCCOc1ccc(-c2nc(CSCC(=O)NC3CC3)c(C)o2)cc1	-	-	-	.
COC(=O)CNC(=O)C1Cc2ccccc2CN1S(=O)(=O)c1ccc(F)cc1 (stereo not drawn)	-	-	9.6	-
COc1ccc(CNC2CCC23CCCCC3)cc1OC (stereo not drawn)	-	-	-	.
S=C(Nc1ccccc1Br)OCCN1CCCC12CCC(c1ccccc1)CC2 (stereo not drawn)	-	-	-	.
COCC(=O)N(Cc1ccccc1)c1ccccc1C(=O)Nc1cc(OC)ccc1OC	-	-	-	.
O=C(CSc1nc2ccccc2o1)N1CCCC1	-	-	-	49	DAGLB confirm=-
O=S(=O)(O)c1cccc(N=Nc2c(O)ccc3ccccc23)c1	-	-	-	37	DAGLB confirm=37
N#CC(C#N)=NNc1ccc([N+](=O)[O-])cc1	-	-	-	39	DAGLB confirm=58
Cc1cccc(OCC(=O)N/N=C/c2cccn2C)c1	-	-	-	-
COC(=O)Cn1c2ccccc2c(=O)n1C(C)CBr (stereo not drawn)	-	-	-	.
Cn1cc(C(=O)c2ccc(Cl)cc2Cl)cc1C(=O)N/N=C(\N)COc1ccc(Cl)cc1Cl	-	-	12	-
Cc1ccc(Cl)cc1NC1=C/C(=N\S(=O)(=O)c2cccs2)c2ccccc2C1=O	-	-	-	43	DAGLB confirm=46
C/C(=N\NC(=S)NC(C)C)c1ccccc1	-	-	-	-
Oc1c(Br)cc(Br)cc1/C=N/NC(=S)N[C@H]1CC2C=CC1C2 (stereo partly drawn)	-	45	-	35	DAGLB confirm=-
SMILES	PLCb3 inh	sPLA2-III inh	PLC-gamma1 inh	DAGLB inhibitor	others
O=C(Nc1cccc(C(F)(F)F)c1)c1cccc(NS(=O)(=O)c2ccc(O)c(C(=O)O)c2)c1	-	-	-	41	DAGLB confirm=-
COC(=O)[C@]12C[C@H](CC(=O)N3CCSCC3)C(=O)N(Cc3ccc(Cl)cc3Cl)C1=C[C@H](COCc1ccccc1)O[C@@H]2C	-	-	-	.
c1ccc(N=NC2=NN(c3ccccc3)CS2)cc1	-	30	-	41	DAGLB confirm=55
COc1cc(/C=C2\SC(=S)N(NC(=O)c3ccccc3O)C2=O)ccc1O	-	-	-	-
CCC[C@H]1[C@@H](NC(=O)c2cccc(C)c2)CC[C@@]23CCCN2C(=O)CCC[C@@H]13	-	-	-	.
Cc1cc(C(=O)N/N=C2\CCCc3ccccc32)c(C)o1	-	-	-	-
COc1ccc(NS(=O)(=O)c2ccc(S(=O)(=O)N3CCCC3)cc2)cc1	-	-	-	-
Cc1ccccc1C(=O)OC1OC(=O)C(Cl)=C1Nc1ccc(C(=O)O)cc1 (stereo not drawn)	-	-	-	-
Cc1ccc(NC(=O)Nc2cccnc2)cc1NC(=O)Nc1cccnc1	-	-	-	37	DAGLB confirm=-
